Bioassay records deposited in PubChem by National Center for Advancing Translational Sciences (NCATS).
Compounds with a hit are over-represented: about 21% of the library has one in this group of screens.
TDP1 cell CPT: growth inhibition of DT40 Tdp1-/-;hTDP1 cells with camptothecin (screen for TDP1 inhibitors). chicken DT40 Tdp1-/-;hTDP1 cells + 20 nM CPT, ATP luminescence, 48 h. 420,000 compounds, 12% hits. Potency, µM (series often up to 46.2 µM), for the others: at the highest dose activity change, negative = growth inhibition, hits mostly inhibitors; note: potency is the fitted concentration of half-maximal effect; nearly all actives have a fitted effect of over 55% in size
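Chicken DT40 Tdp1-/- cells stably complemented with human TDP1 were seeded at 400 cells/well in medium containing 20 nM camptothecin, exposed to pin-transferred compounds, and grown at 37 °C for at least 48 hr. Viability was read as ATP luminescence.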
VP16 counter: inhibits Gal4-VP16 luciferase reporter, ROR gamma counter-screen; Drosophila S2 Gal4-VP16 UAS-luciferase, luminescence, 20 h; Potency, µM (titrated, usually from 53.6 µM), without a hit: at the top dose activity, negative = inhibition, hits mostly inhibitors; 310,000 compounds, 3.5% hits;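 note: Gal4-VP16 expression switched on by copper sulfate through the metallothionein promoter; potency is the fitted concentration of half-maximal effect; nearly all actives have a fitted effect of over 50% in size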
RORgamma inh: ROR gamma (mouse) transcription inhibition. Drosophila S2 Gal4-RORgamma UAS-luciferase reporter, 20 h. Potency, µM (highest dose often 53.6 µM), without a hit: top-dose activity change, negative = inhibition, actives largely listed as inhibitors. 310,000 compounds, 5.4% hits; note: potency is the fitted concentration of half-maximal effect; nearly all actives have a fitted effect of over 60% in size
Target sequence (P51450 whole entry, looked up, the tested form may be a part): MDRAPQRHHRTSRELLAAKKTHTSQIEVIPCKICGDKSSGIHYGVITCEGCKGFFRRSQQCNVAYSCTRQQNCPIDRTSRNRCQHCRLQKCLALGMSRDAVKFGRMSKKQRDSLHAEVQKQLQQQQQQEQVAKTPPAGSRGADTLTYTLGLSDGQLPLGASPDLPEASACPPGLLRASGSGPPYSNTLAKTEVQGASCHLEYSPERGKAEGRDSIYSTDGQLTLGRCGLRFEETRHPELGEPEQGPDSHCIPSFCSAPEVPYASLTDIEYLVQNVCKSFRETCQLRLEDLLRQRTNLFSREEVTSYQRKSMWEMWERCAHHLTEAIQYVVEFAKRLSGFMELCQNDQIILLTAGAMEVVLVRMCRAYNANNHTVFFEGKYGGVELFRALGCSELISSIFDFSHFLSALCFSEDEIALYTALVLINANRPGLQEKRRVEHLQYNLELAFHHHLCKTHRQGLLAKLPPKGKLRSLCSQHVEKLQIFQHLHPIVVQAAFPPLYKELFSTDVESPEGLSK
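Using a luciferase readout, inhibitors were identified by reduced reporter activity in Drosophila cells coexpressing a copper-inducible Gal4–ROR gamma fusion and UAS-driven Photinus luciferase, incubated 20 hr after 700 uM copper sulfate.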
IL1B secr inh: inflammasome signaling inhibition, IL-1 beta readout | THP-1 LPS/ATP IL-1B secretion, AlphaLISA, 16 h; active compounds read low | activity change, % at 57.5 µM | 360,000 compounds, 4.7% hits | AID 743279; in the data active = activity change below about -50%; inconclusive = mostly about -30% to -49%
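THP-1 cells pretreated 1 hr with compounds (up to 57.5 uM final), then stimulated with LPS (250 ng/mL final) plus ATP (1.25 mM final); secreted IL-1B measured by AlphaLISA after 16 hr, decreased signal indicating inhibition.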
ELG1 repair inh: inhibitors of ELG1-dependent DNA repair in HEK293T cells; HEK293T ELG1-luciferase reporter, luminescence, 16 h; DNA damage induced by 5-fluorouridine; Potency, µM (top dose mostly 46.1 µM), for inactives: at the top dose activity change, negative = inhibition, actives largely listed as inhibitors; 330,000 compounds, 2.3% hits; AID 504467; note: potency is the fitted concentration of half-maximal effect; nearly all actives have a fitted effect of over 55% in size
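Quantitative HTS, concentration-response format. 2,000 cells/well co-treated with 5-fluorouridine and compound, 16 hr in 5% CO2 at 37 °C; ONE-Glo luminescence read after 30 min.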
TDP1 cell noCPT: qHTS for Inhibitors of human tyrosyl-DNA phosphodiesterase 1 (TDP1): qHTS in cells in absence of CPT; DT40 Tdp1-/- hTDP1 cells, no CPT, ATP luminescence, 48 h; Potency, µM (top dose mostly 46.2 µM), inactives show top-dose activity change, negative = growth inhibition, usual class: inhibitors; 420,000 compounds, 15% hits; AID 686978, 2013; note: potency is the fitted concentration of half-maximal effect; nearly all actives have a fitted effect of over 55% in size
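Growth kinetics read by CellTiter-Glo luminescence after ≥48 hr at 37 °C. Cells: DT40 Tdp1-/- stably carrying human TDP1, 400 per well, compound exposure in the absence of CPT (DMSO vehicle).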
Numbers without * were called inactive; ? = inconclusive; nt = no result shown; [ ] = another dose, or the depositor's remark. Unless noted, calls come from the whole dose curve; as a rule, active = well fitted curve in the direction sought with a large enough effect; inconclusive = small, poorly fitted or top-dose-only effect, or another doubt; inactive = no such curve, though single readings can be large; an effect the other way counts as inactive or inconclusive. % is set by controls: 0 for no effect and ±100 for the full control effect.

SMILES	TDP1 cell CPT	VP16 counter	RORgamma inh	IL1B secr inh	ELG1 repair inh	TDP1 cell noCPT
O=C(/C=C/c1ccc[nH]1)c1ccc(F)cc1	-28%	-18%	36%	-2	?	-10%
CC1(C)C(=O)Nc2ccccc2N1C(=O)COC(=O)c1ccc(NC(N)=O)cc1	?	nt	nt	-9	-21%	?
O=C(CSc1nncn1-c1ccccc1)Nc1ccc(N2CCOCC2)cc1	23µM*	-11%	16%	-6	-1%	13µM*
CCn1c(=O)cc(OCC(=O)NCc2ccc(F)cc2Cl)c2ccccc21	?	nt	nt	nt	nt	23µM*
COc1ccccc1CCC(=O)OCC(=O)Nc1ccc(C(N)=O)cc1	15µM*	-2%	8%	19	5%	-99%
CCOc1ccc(NC(=O)CN2CCN(CC(=O)Nc3ccccc3OCC)CC2)cc1	16µM*	nt	nt	nt	nt	21µM*
Cn1cc(/C=C2/SC(=O)N(c3ccccc3)C2=O)c2ccccc21	-7%	-3%	5%	4	?	-27%
O=C(CCCN1CCOCC1)c1ccc2c(c1)OCCO2	-29%	?	?	4	?	-11%
Cc1ccc(OCCN2CCN(C(=O)CCC(=O)Nc3nnc(CC(C)C)s3)CC2)cc1	?	-17%	?	nt	2.6µM*	10µM*
CC1NC(=O)c2cc3ccccc3cc2-n2c1nc1cc(Cl)ccc1c2=O (stereo not drawn)	21µM*	nt	nt	16	nt	?
CC(=O)Nc1sc(N/N=C\c2ccco2)nc1-c1cccs1	?	?	-118%	-20	-2%	?
Cc1ccc(C23CC4CC(CC(C(=O)NC(C)C(=O)O)(C4)C2)C3)cc1 (stereo not drawn)	-1%	6%	-28%	6	-5%	-19%
CCN(CC(=O)Nc1ccc(C)c(S(=O)(=O)N2CCOCC2)c1)Cc1ccccc1	21µM*	nt	nt	-2	?	?
COc1ccc(-c2ccc3c(N)c(C(=O)Nc4cc(F)ccc4C)sc3n2)cc1	?	nt	nt	nt	nt	15µM*
COc1ccc(-n2c(C)nc3sc4c(c3c2=O)CCCC4)cc1	nt	-15%	31%	nt	-17%	nt
CC(=O)N1C[C@@H](CO)[C@@H](N(C)C(=O)C2CCCCC2)C[C@H]1c1ccccc1	2%	nt	nt	-14	nt	3%
Cc1ccc(S(=O)(=O)c2nc(S(=O)(=O)c3ccc(C)cc3)c(NCCCOC(C)C)s2)cc1	?	nt	nt	nt	nt	16µM*
O=c1c(=O)n(CCO)n(CCO)c(=O)n1CCO	13%	nt	nt	0	nt	1%
CCNC(=O)COc1ccc(F)cc1C(=O)c1cnn(-c2ccccc2)c1	?	-12%	34%	?	14%	?
CCCCC[C@]12Cc3cc(OC)c(OC)cc3C(O1)c1c(cc(C)n(-c3ccccc3)c1=O)O2	nt	-1%[10 µM]	4%[10 µM]	nt	nt	nt
O=C(CN1C(=O)C2CCCCN2c2ccc(C(=O)N3CCCC3)cc21)NCc1ccccc1F (stereo not drawn)	?	nt	nt	nt	nt	-18%
C=CCn1c(COc2ccc(CC)cc2)nnc1SC/C(O)=C(\C#N)c1nc2ccccc2[nH]1	-1%	?	11µM*	126	?	-23%
CCC1(CC)NC(=O)N(CC(=O)Nc2ccc(OCc3ccccc3)cc2)C1=O	?	nt	nt	-3	?	18µM*
